Assay results: the supplement of paper PMC6555819

Legend:
Experiment in all cases: PBM binding z-score (relative to random genomic background probes); higher = stronger binding; sequences stand for … in GC…GCGATTGACAGCGTAGAATGAAGG
[1] = test system: FXR:RXRa (NR concentration 270 nM, RXRa partner concentration 90 nM)
Method in brief: (§1)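 For binding z-scores, the reference was random background probes on custom Agilent 4×180K protein-binding microarrays. These arrays were incubated 1 h with ligand-free nuclear receptor dimers in PBS pH 7.4, 2% milk, 0.02% Triton X-100, 1 mM DTT, 0.2 mg/mL BSA and 0.4 mg/ml salmon testes DNA. Fluorescence was scanned after antibody detection of each partner (one per run) and regression-normalized.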

[2] = test system: LXRa:RXRa (NR concentration 270 nM, RXRa partner concentration 90 nM)
Method in brief: as §1

[3] = test system: LXRa homodimer (NR concentration 270 nM)
Method in brief: as §1

[4] = test system: LXRb:RXRa (NR concentration 270 nM, RXRa partner concentration 90 nM)
Method in brief: as §1

[5] = test system: LXRb homodimer (NR concentration 270 nM)
Method in brief: as §1

[6] = test system: PPARa:RXRa (NR concentration 270 nM, RXRa partner concentration 90 nM)
Method in brief: as §1

[7] = test system: PPARg:RXRa (NR concentration 180 nM, RXRa partner concentration 90 nM)
Method in brief: as §1

[8] = test system: PPARg:RXRa 270nM:90nM, anti-RXR (NR concentration 270 nM, RXRa partner concentration 90 nM)
Method in brief: as §1

[9] = test system: PPARg:RXRa 30nM:10nM, anti-RXR (NR concentration 30 nM, RXRa partner concentration 10 nM)
Method in brief: as §1

[10] = test system: PPARg:RXRa 90nM:30nM, anti-RXR (NR concentration 90 nM, RXRa partner concentration 30 nM)
Method in brief: as §1

CCTCGGAGGACAGAAGGTTAGAGCTGTCCGCTTT
PBM binding z-score [1]: 0.0561
PBM binding z-score [2]: 0.0136
PBM binding z-score [3]: -0.236
PBM binding z-score [4]: -0.312
PBM binding z-score [5]: -1.14
PBM binding z-score [6]: -0.123
PBM binding z-score [7]: -0.506
PBM binding z-score [8]: -0.434
PBM binding z-score [9]: -0.944
PBM binding z-score [10]: -0.855

TAGACAGGGTCAAAGGCCAGAGTACGAATGTCGA
PBM binding z-score [1]: 7.27
PBM binding z-score [2]: 4.51
PBM binding z-score [3]: -0.0175
PBM binding z-score [4]: 3.89
PBM binding z-score [5]: 0.611
PBM binding z-score [6]: 5.99
PBM binding z-score [7]: 7.49
PBM binding z-score [8]: 6.93
PBM binding z-score [9]: 4.3
PBM binding z-score [10]: 6.42

ACAGACAGGTGATTGAAGGTAACTCAGCTGGACG
PBM binding z-score [1]: 0.407
PBM binding z-score [2]: 0.000463
PBM binding z-score [3]: -0.444
PBM binding z-score [4]: -0.451
PBM binding z-score [5]: -0.457
PBM binding z-score [6]: 0.0856
PBM binding z-score [7]: 0.626
PBM binding z-score [8]: -0.0372
PBM binding z-score [9]: 0.0722
PBM binding z-score [10]: -0.274

GCATATAGGTAATAAAAGGTGAAAGTCCGATTGT
PBM binding z-score [1]: 1.12
PBM binding z-score [2]: 4.97
PBM binding z-score [3]: 0.418
PBM binding z-score [4]: 1.97
PBM binding z-score [5]: -0.165
PBM binding z-score [6]: 2.47
PBM binding z-score [7]: 1.65
PBM binding z-score [8]: 2.12
PBM binding z-score [9]: 0.664
PBM binding z-score [10]: 1.72

GCTAGCAGGCCATTTGGGTCACACAATGACGGGC
PBM binding z-score [1]: 0.201
PBM binding z-score [2]: 0.0992
PBM binding z-score [3]: -0.68
PBM binding z-score [4]: 0.327
PBM binding z-score [5]: -0.778
PBM binding z-score [6]: 1.89
PBM binding z-score [7]: 1.2
PBM binding z-score [8]: 1.09
PBM binding z-score [9]: -0.147
PBM binding z-score [10]: 0.392

TCTAGTTGGTCTCGGAGGTCACACACGACGGGTA
PBM binding z-score [1]: 2.68
PBM binding z-score [2]: 3
PBM binding z-score [3]: 2.28
PBM binding z-score [4]: 3.18
PBM binding z-score [5]: 0.844
PBM binding z-score [6]: 3.52
PBM binding z-score [7]: 1.68
PBM binding z-score [8]: 3.05
PBM binding z-score [9]: 3.33
PBM binding z-score [10]: 3.13

CGTCCAAGGTGATAGGAGGTCAGTGAAGACAGAT
PBM binding z-score [1]: 1.74
PBM binding z-score [2]: 2.85
PBM binding z-score [3]: 0.6
PBM binding z-score [4]: 1.86
PBM binding z-score [5]: -0.299
PBM binding z-score [6]: 2.71
PBM binding z-score [7]: 1.06
PBM binding z-score [8]: 1.49
PBM binding z-score [9]: 0.0813
PBM binding z-score [10]: 0.512

GCAGACAGGTCAAACGCAGGTAACTCAGGGTGGC
PBM binding z-score [1]: 6.46
PBM binding z-score [2]: 4.96
PBM binding z-score [3]: 1.47
PBM binding z-score [4]: 3.62
PBM binding z-score [5]: 0.592
PBM binding z-score [6]: 5.06
PBM binding z-score [7]: 3.15
PBM binding z-score [8]: 3.59
PBM binding z-score [9]: 0.933
PBM binding z-score [10]: 2.14

AGTCAAAGTTCAGGACAAGGTAACGTAAAGCACG
PBM binding z-score [1]: 4.6
PBM binding z-score [2]: 3.97
PBM binding z-score [3]: 1.69
PBM binding z-score [4]: 2.19
PBM binding z-score [5]: 0.548
PBM binding z-score [6]: 3.47
PBM binding z-score [7]: 4.97
PBM binding z-score [8]: 4.95
PBM binding z-score [9]: 2.16
PBM binding z-score [10]: 4.11

CCGCCTGGGGCAGAAAGGTTACCATACCATCCGG
PBM binding z-score [1]: 0.138
PBM binding z-score [2]: 0.416
PBM binding z-score [3]: -0.112
PBM binding z-score [4]: 0.678
PBM binding z-score [5]: -1.32
PBM binding z-score [6]: 1.59
PBM binding z-score [7]: 0.804
PBM binding z-score [8]: 1.25
PBM binding z-score [9]: -0.385
PBM binding z-score [10]: 0.357

ATATGAAGGTTAGCTGGGGTCATTCAGACTAGGC
PBM binding z-score [1]: 5.27
PBM binding z-score [2]: 6.28
PBM binding z-score [3]: 3.34
PBM binding z-score [4]: 5.36
PBM binding z-score [5]: 1.06
PBM binding z-score [6]: 4.7
PBM binding z-score [7]: 2.43
PBM binding z-score [8]: 3.52
PBM binding z-score [9]: 1.14
PBM binding z-score [10]: 2.37

GCTCGGAGGACAAGGTCAGAGCGTTGTCCGTAGA
PBM binding z-score [1]: 2.18
PBM binding z-score [2]: 1.74
PBM binding z-score [3]: -0.229
PBM binding z-score [4]: 1.46
PBM binding z-score [5]: -0.608
PBM binding z-score [6]: 2.61
PBM binding z-score [7]: 0.378
PBM binding z-score [8]: 1.37
PBM binding z-score [9]: -0.49
PBM binding z-score [10]: 0.635
